What was measured:
PIP5K2B = system: T1, PIP5K2B; conditions: Compound Concentration (nM):1000
T1 construct: gene PIP4K2B

PIP5K2C = system: T2, PIP5K2C; conditions: Compound Concentration (nM):1000
T2 construct: gene PIP4K2C

PKAC-alpha = system: T3, PKAC-alpha; conditions: Compound Concentration (nM):1000
T3 construct: gene PRKACA

PKAC-beta = system: T4, PKAC-beta; conditions: Compound Concentration (nM):1000
T4 construct: gene PRKACB

PKMYT1 = conditions: Compound Concentration (nM):1000
PKN1 = conditions: Compound Concentration (nM):1000
PKN2 = conditions: Compound Concentration (nM):1000
PKNB(M.tuberculosis) = conditions: 1 µM
PLK1 = conditions: Compound Concentration (nM):1000
PLK2 = conditions: Compound Concentration (nM):1000
PLK3 = conditions: Compound Concentration (nM):1000
PLK4 = conditions: Compound Concentration (nM):1000
PRKCD = conditions: Compound Concentration (nM):1000
PRKCE = conditions: Compound Concentration (nM):1000
PRKCH = conditions: Compound Concentration (nM):1000
PRKCI = conditions: Compound Concentration (nM):1000
PRKCQ = conditions: Compound Concentration (nM):1000
PRKD1 = conditions: Compound Concentration (nM):1000
PRKD2 = conditions: Compound Concentration (nM):1000
PRKD3 = conditions: Compound Concentration (nM):1000
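Also: KINOMEscan scanMAX binding as percent activity remaining versus control; lower means stronger binding.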

Compound | Percent Control (PIP5K2B) | Percent Control (PIP5K2C) | Percent Control (PKAC-alpha) | Percent Control (PKAC-beta) | Percent Control (PKMYT1) | Percent Control (PKN1) | Percent Control (PKN2) | Percent Control (PKNB(M.tuberculosis)) | Percent Control (PLK1) | Percent Control (PLK2) | Percent Control (PLK3) | Percent Control (PLK4) | Percent Control (PRKCD) | Percent Control (PRKCE) | Percent Control (PRKCH) | Percent Control (PRKCI) | Percent Control (PRKCQ) | Percent Control (PRKD1) | Percent Control (PRKD2) | Percent Control (PRKD3)
CCS(=O)(=O)c1ccc(OC)c(Nc2ncc(-c3cccc(F)c3)o2)c1 [GW621970X] | 99% | 3.8% | 100% | 100% | 100% | 100% | 68% | 100% | 96% | 93% | 100% | 40% | 100% | 100% | 100% | 100% | 100% | 100% | 100% | 85%
COc1cc(N2CCN(C(C)C)CC2)ccc1Nc1nc(Nc2ccc(F)cc2C(=O)NC[C@@H](O)CO)c2cc[nH]c2n1 [GSK1392956A] | 100% | 94% | 100% | 100% | 100% | 100% | 100% | 99% | 6.3% | 100% | 96% | 41% | 100% | 100% | 100% | 97% | 95% | 79% | 57% | 49%
Cl.O=C(Nc1ccc(Oc2ccc3[nH]c(NC(=O)c4ccccc4)nc3c2)cc1)Nc1cc(C(F)(F)F)ccc1F [GW709042A] | 100% | 97% | 100% | 100% | 100% | 100% | 60% | 88% | 100% | 98% | 92% | 77% | 87% | 100% | 100% | 90% | 100% | 100% | 100% | 83%
COc1ccccc1-c1cc(/C=C2\C(=O)Nc3ncc(Br)cc32)cc(Br)c1O [GW442130X] | 100% | 100% | 95% | 100% | 100% | 100% | 36% | 74% | 95% | 100% | 89% | 80% | 100% | 100% | 86% | 100% | 100% | 83% | 100% | 100%
COc1cc2ncnc(Nc3ccc4c(cnn4Cc4ccccc4)c3)c2cc1OC.Cl [GW282449A] | 100% | 73% | 100% | 37% | 100% | 100% | 100% | 100% | 91% | 100% | 100% | 100% | 100% | 64% | 100% | 100% | 100% | 100% | 100% | 98%
COc1ccc(COc2ccc(Cc3cnc(N)nc3N)cc2OC)cc1 [GW632580X] | 100% | 100% | 91% | 100% | 100% | 82% | 100% | 69% | 100% | 100% | 97% | 72% | 71% | 100% | 100% | 88% | 79% | 100% | 100% | 100%
C[C@@H](Oc1cc(-n2cnc3ccc(OC4CCN(C)CC4)cc32)sc1C(N)=O)c1ccccc1Cl [GSK579289A] | 52% | 75% | 100% | 100% | 81% | 72% | 57% | 35% | – | 13% | 19% | 78% | 66% | 100% | 100% | 43% | 58% | 100% | 84% | 70%
Nc1ncnc2occ(-c3ccc(NC(=O)Nc4cc(C(F)(F)F)ccc4F)cc3)c12 [GW770249X] | 100% | 77% | 100% | 100% | 100% | 100% | 90% | 100% | 100% | 1.9% | 16% | 80% | 76% | 94% | 100% | 100% | 100% | 100% | 100% | 85%
Cl.c1ccc(Cc2nc3ccc(Nc4ncnc5ccccc45)cc3[nH]2)cc1 [GR269666A] | 100% | 71% | 100% | 100% | 100% | 92% | 100% | 100% | 80% | 100% | 100% | 100% | 100% | 78% | 100% | 100% | 88% | 100% | 100% | 100%
CC1=C(C(=O)Nc2ccc3[nH]ncc3c2)C(c2ccc(Cl)c(Cl)c2)CC(=O)N1 (stereo not drawn) [GSK299115A] | 99% | 82% | 81% | 63% | 77% | 39% | 65% | 85% | 70% | 100% | 84% | 87% | 100% | 94% | 100% | 91% | 95% | 100% | 85% | 47%
COC(=O)Nc1nc2ccc(Oc3ccc(NC(=O)Nc4cc(C(F)(F)F)ccc4F)cc3)cc2s1.Cl [GW693917A] | 100% | 96% | 100% | 95% | 95% | 82% | 57% | 70% | 67% | 96% | 100% | 66% | 100% | 100% | 100% | 91% | 62% | 100% | 100% | 86%
COc1cc(C=NNc2ncnc3c2cnn3-c2ccccc2)ccc1O [GW513184X] | 59% | 1.4% | 100% | 100% | 100% | 81% | 100% | 86% | 100% | 37% | 71% | 77% | 100% | 88% | 100% | 100% | 86% | 100% | 100% | 100%
CCc1ccc(Oc2nccc(-c3c(-c4ccc(F)cc4)ncn3C3CCNCC3)n2)cc1 [SB-242719] | 100% | 100% | 36% | 31% | 89% | 94% | 91% | 81% | 98% | 77% | 83% | 79% | 100% | 95% | 100% | 95% | 84% | 95% | 85% | 70%
COc1ccc2c(-c3ccnc(Nc4cccc(OC(F)(F)F)c4)n3)cnn2n1 [GW810372X] | 100% | 32% | 100% | 100% | 100% | 100% | 76% | 82% | 91% | 100% | 83% | 100% | 99% | 100% | 94% | 100% | 100% | 100% | 100% | 100%
CN1CCN(C(=O)c2ccc(NC(=O)Nc3ccc(N(C)c4ccnc(Nc5ccc(CS(C)(=O)=O)cc5)n4)cc3)cc2)CC1.Cl [GW830263A] | 17% | 0.9% | 100% | 100% | 96% | 70% | 100% | 87% | 100% | 100% | 100% | 2.7% | 100% | 99% | 100% | 74% | 51% | 100% | 100% | 100%
CC1=C(C(=O)Nc2ccc3[nH]ncc3c2)C(c2ccc3ccccc3c2)CC(=O)N1 (stereo not drawn) [GSK270822A] | 100% | 83% | 64% | 68% | 90% | 45% | 76% | 87% | 73% | 100% | 82% | 88% | 100% | 100% | 100% | 80% | 82% | 100% | 100% | 22%
NS(=O)(=O)c1ccc(N/N=C2\C(=O)Nc3ccc(C(=O)NCc4ccncc4)cc32)cc1 [GW300657X] | 100% | 51% | 100% | 100% | 83% | 100% | 81% | 100% | 74% | 90% | 83% | 39% | 100% | 97% | 96% | 80% | 100% | 100% | 94% | 85%
NS(=O)(=O)c1ccc(N/N=C2\C(=O)Nc3ccc(C(=O)NCCc4c[nH]cn4)cc32)cc1 [GW300660X] | 100% | 48% | 100% | 100% | 100% | 100% | 80% | 92% | 100% | 75% | 76% | 81% | 100% | 98% | 100% | 90% | 100% | 100% | 100% | 85%
COc1ccc2cc(-c3c(-c4ccncc4)nc(-c4ccc(S(C)(=O)=O)cc4C)n3C)ccc2c1 [SB-633825] | 83% | 73% | 96% | 65% | 89% | 86% | 100% | 83% | 63% | 89% | 67% | 85% | 91% | 90% | 100% | 68% | 59% | 84% | 100% | 29%
NS(=O)(=O)c1ccc(N/N=C2\C(=O)Nc3ccc(-c4cnco4)cc32)cc1 [GW276655] | 69% | 100% | 88% | 94% | 95% | 100% | 87% | 78% | 77% | 83% | 76% | 60% | 75% | 100% | 100% | 54% | 81% | 100% | 94% | 100%

Reference: publication PMC7826789 (International Journal of Molecular Sciences, 2021)
